Laboratory results taken from PubChem BioAssay (Tox21).
Values without a mark were called inactive. Inconclusive results are not listed. Where a call stands in place of a potency, no number is given. Activity calls are given as the source filed them. Unless noted, the call rests on the fitted dose curve; in most records, active means well fitted curve in the direction sought with a large enough effect in the repeat runs; inconclusive means weak or mixed curves; inactive means no such curve, though single readings can be large; an effect the other way counts as inactive or inconclusive.

What was measured:
[1] = qHTS assay to identify small molecule agonists of the estrogen receptor alpha (ER-alpha) signaling pathway in the presence of an antagonist - cell viability counter screen (AID 1259386);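 further: cells exposed to compounds for 22 h at 37 °C before the viability read; nearly all actives have a fitted effect of over 30% in size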; further: potency means the concentration at half of the fitted maximal effect
Outline: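 VM7Luc4E2 cells (endogenous full-length ER-alpha, 4×ERE-luciferase) were held 5 days in phenol red-free medium with 10% charcoal-stripped FBS, plated, then given 10.0nM ICI-182,780 and compounds at 15 concentrations for 22hr at 37C; viability read by CellTiter-Fluor fluorescence.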

[2] = qHTS assay to identify small molecule antagonists of the progesterone receptor (PR) signaling pathway - cell viability counter screen (AID 1346798); further: nearly all actives have a fitted effect of over 50% in size; further: potency means the concentration at half of the fitted maximal effect
Outline: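 Viability was determined by ATP-based luminescence (CellTiter-Glo) in PR-UAS-bla HEK293T cells cultured in 2% charcoal-stripped serum and incubated 16 hr with compounds under R5020 stimulation.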

[3] = qHTS assay to identify small molecule antagonists of the TGF-beta/Smad signaling pathway - cell viability counter screen (AID 1346824); further: nearly all actives have a fitted effect of over 50% in size; further: potency means the concentration at half of the fitted maximal effect
Outline: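 Cytotoxicity counter-screen run in the same wells as the beta-lactamase Smad reporter read: CellTiter-Glo luminescence after 30 min at room temperature. HEK 293T SBE-bla cells had 5 hr compound exposure at 37 C with TGF-beta1 (0.25 ng/mL stock).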

[4] = qHTS assay to identify small molecule agonists of the TGF-beta/Smad signaling pathway - cell viability counter screen (AID 1346829); further: nearly all actives have a fitted effect of over 45% in size; further: potency means the concentration at half of the fitted maximal effect
Outline: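 Here the cytotoxicity of library compounds is measured in SBE-bla HEK 293T cells treated for 5 hr, using CellTiter-Glo added to wells already read for the beta-lactamase reporter.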

[5] = qHTS assay to identify small molecule agonists of the TGF-beta/Smad signaling pathway (AID 1346859; active means well fitted activation curve with a large enough effect in the signal ratio in the repeat runs, not every such curve was filed as active; the % refers to the signal ratio; further: series mostly up to about 77 µM)
Outline: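 Dual-wavelength fluorescence (460/530 nm emission) quantified beta-lactamase expression under the Smad binding element in HEK 293T cells following 5 hr compound treatment at 37 C.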

[6] = molecular target: Thyrotropin-releasing hormone receptor (Homo sapiens) (UniProt P34981); assay: qHTS assay to identify small molecule antagonists of the thyrotropin-releasing hormone receptor (TRHR) signaling pathway (AID 1346877; active means well fitted inhibition curve with a large enough effect in the repeat runs, not every such curve was filed as active; further: potency means the concentration at half of the fitted maximal effect)
Outline: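 TRHR-expressing HEK293 cells were seeded, cultured 18 h at 37 °C, then loaded with calcium dye for 2 h. Compounds were pre-incubated 5 min at room temperature before 1 nM TRH (final) was added, and kinetic fluorescence was recorded for 3 min.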

[7] = molecular target: Thyrotropin-releasing hormone receptor (Homo sapiens) (UniProt P34981); assay: qHTS assay to identify small molecule agonists of the thyrotropin-releasing hormone receptor (TRHR) signaling pathway (AID 1346891; calls by dose curve; further: potency means the concentration at half of the fitted maximal effect; on activation: series mostly up to about 58 µM)
Outline: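 Kinetic fluorescence (3 min, 1 s intervals) reported intracellular calcium after compound transfer onto TRHR-Hek293 cells pre-loaded with dye for 2 h at 37 °C.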

[8] = Caspase-3/7 induction in HepG2 cells by small molecules, qHTS assay (AID 1346978); further: nearly all actives have a fitted effect of over 15% in size; further: potency means the concentration at half of the fitted maximal effect
Outline: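 Caspase-3/7 induction was measured by Caspase-Glo 3/7 luminescence (30 min, room temperature) after a 17 hr compound exposure of wild-type HepG2 cells seeded at 2,000 per well and pre-incubated 5 hr.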

[9] = Caspase-3/7 induction in CHO-K1 cells by small molecules, qHTS cell viability counter screen (AID 1346979); further: nearly all actives have a fitted effect of over 35% in size; further: potency means the concentration at half of the fitted maximal effect
Outline: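 Seeding: 1,500 CHO-K1 cells/well. Rest: 5hr, 37C. Treatment: compounds in DMSO, 16hr. Read: CellTiter-Fluor, 1hr, fluorescence.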

[10] = Caspase-3/7 induction in HepG2 cells by small molecules, qHTS cell viability counter screen (AID 1346981); further: nearly all actives have a fitted effect of over 30% in size; further: potency means the concentration at half of the fitted maximal effect
Outline: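 Wild-type HepG2 cells (2,000/well) were allowed to settle for 5 hr at 37 C, 5% CO2, then dosed with compounds in DMSO by pin transfer. After 16 hr at 37 C, CellTiter-Fluor was added and fluorescence read 1 hr later.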

[11] = molecular target: Nuclear receptor subfamily 1 group I member 2 (Homo sapiens) (UniProt O75469); assay: Human pregnane X receptor (PXR) small molecule agonists, qHTS assay (AID 1346982); further: nearly all actives have a fitted effect of over 35% in size; further: potency means the concentration at half of the fitted maximal effect
Outline: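 PXR-Luc HepG2 cells (CYP3A4 promoter-driven luciferase) were seeded in medium with 5% charcoal-stripped FBS, left 5 hr at 37 C, then exposed to compounds in DMSO for 24 hr. Luminescence was read after ONE-Glo addition.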

[12] = molecular target: Nuclear receptor subfamily 1 group I member 2 (Rattus norvegicus) (UniProt Q9R1A7); assay: Rat pregnane X receptor (rPXR) activation by small molecules, qHTS assay (AID 1346983); details: rPXR luciferase reporter cells, One-Glo luminescence, 24 h; max activation: stronger effect = higher value; further: nearly all actives have a fitted effect of over 20% in size
Outline: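 Luminescent readout (One-Glo luciferase, 30 min room temperature) followed 24 hr compound treatment at 37 C of rPXR cells plated 2,000 per well and preincubated 5hr; qHTS format with compounds delivered in DMSO.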

[13] = molecular target: Nuclear receptor subfamily 1 group I member 2 (Homo sapiens) (UniProt O75469); assay: CYP3A4 induction through human pregnane X receptor (PXR) by small molecules, qHTS assay (AID 1346984); further: nearly all actives have a fitted effect of over 40% in size
Outline: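 DPX-2 cells (HepG2 co-transfected with PXR and CYP3A4 promoter-luciferase) treated with compounds 24 h at 37C; luciferin-IPA CYP3A4 substrate 3uM final added for 3 h, then One-Glo; luminescence read. qHTS format.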

[14] = molecular target: Nuclear receptor subfamily 1 group I member 2 (Homo sapiens) (UniProt O75469); assay: Human pregnane X receptor (PXR) activation by small molecules, qHTS assay (AID 1346985); further: potency means the concentration at half of the fitted maximal effect; nearly all actives have a fitted effect of over 40% in size
Outline: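 DPX-2 cells (HepG2 co-transfected with a PXR response element and a CYP3A4-promoter luciferase construct) were seeded at 2,000 per well, rested 5 hr at 37C, then exposed to DMSO-dissolved compounds for 24 hr. Activation was read as luciferase luminescence.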

[15] = molecular target: Acetylcholinesterase (Homo sapiens) (UniProt P22303); assay: Acetylcholinesterase (AChE) small molecule antagonists: colormetric cell-based qHTS assay (AID 1347395; calls by dose curve; further: nearly all actives have a fitted effect of over 30% in size; further: potency means the concentration at half of the fitted maximal effect)
Outline: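 Quantitative HTS in attached SH-SY5Y cells: 30 min compound exposure, then 90 min with acetylthiocholine and DTNB at 37 C; colour from thiocholine reports AChE activity.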

[16] = Human pregnane X receptor (PXR) small molecule agonists, qHTS cell viability counter screen (AID 1346977); further: nearly all actives have a fitted effect of over 50% in size; further: potency means the concentration at half of the fitted maximal effect
Outline: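 HepG2 cells stably carrying the PXR-Luc reporter are cultured with 5% charcoal-stripped FBS and treated with compounds for 24hr. CellTiter-Fluor is added at 23hr and fluorescence is read after 1hr.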

[17] = qHTS assay to identify small molecule agonists of the progesterone receptor (PR) signaling pathway - cell viability counter screen (AID 1346799; calls by dose curve; further: nearly all actives have a fitted effect of over 45% in size; further: potency means the concentration at half of the fitted maximal effect)
Outline: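 Viability was scored by ATP luminescence (CellTiter-Glo, 30 min, room temperature) in the same wells used for the reporter readout, after 16 hr compound exposure of PR-UAS-bla HEK293T cells.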

[18] = Caspase-3/7 induction in CHO-K1 cells by small molecules, qHTS assay (AID 1346980); further: nearly all actives have a fitted effect of over 15% in size; further: potency means the concentration at half of the fitted maximal effect
Outline: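 Luminescent Caspase-Glo 3/7 read (30min, room temperature) quantified apoptosis induction. Cells were wild-type CHO-K1, treated with compound for 17hr at 37 C and 5% CO2.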

[19] = molecular target: Progesterone receptor (Homo sapiens) (UniProt P06401); assay: qHTS assay to identify small molecule antagonists of the progesterone receptor (PR) signaling pathway (AID 1346795; active means well fitted inhibition curve with a large enough effect in the signal ratio in the repeat runs, not every such curve was filed as active; the % refers to the signal ratio; further: potency means the concentration at half of the fitted maximal effect)
Outline: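 After 6 hr plating at 37C in 2% stripped-serum medium, PR-UAS-bla HEK293T cells got compounds, then 1 nM R5020. Sixteen hours later, LiveBLAzer substrate was applied for 2 hr at room temperature and fluorescence was recorded.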

Chain of Nuclear receptor subfamily 1 group I member 2 (Homo sapiens) (O75469 whole entry, looked up): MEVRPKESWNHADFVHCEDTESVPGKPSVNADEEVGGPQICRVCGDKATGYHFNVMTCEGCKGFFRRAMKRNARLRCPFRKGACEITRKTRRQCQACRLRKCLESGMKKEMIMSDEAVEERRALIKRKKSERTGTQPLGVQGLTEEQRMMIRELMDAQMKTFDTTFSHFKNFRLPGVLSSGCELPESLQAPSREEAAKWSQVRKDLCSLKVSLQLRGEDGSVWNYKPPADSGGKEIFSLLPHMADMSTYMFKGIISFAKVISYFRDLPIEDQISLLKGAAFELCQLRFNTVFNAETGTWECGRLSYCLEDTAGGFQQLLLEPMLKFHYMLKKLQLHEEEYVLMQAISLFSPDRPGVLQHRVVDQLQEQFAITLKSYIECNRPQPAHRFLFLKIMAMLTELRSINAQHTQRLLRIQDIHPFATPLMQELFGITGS
Chain of Thyrotropin-releasing hormone receptor (Homo sapiens) (P34981 whole entry, looked up): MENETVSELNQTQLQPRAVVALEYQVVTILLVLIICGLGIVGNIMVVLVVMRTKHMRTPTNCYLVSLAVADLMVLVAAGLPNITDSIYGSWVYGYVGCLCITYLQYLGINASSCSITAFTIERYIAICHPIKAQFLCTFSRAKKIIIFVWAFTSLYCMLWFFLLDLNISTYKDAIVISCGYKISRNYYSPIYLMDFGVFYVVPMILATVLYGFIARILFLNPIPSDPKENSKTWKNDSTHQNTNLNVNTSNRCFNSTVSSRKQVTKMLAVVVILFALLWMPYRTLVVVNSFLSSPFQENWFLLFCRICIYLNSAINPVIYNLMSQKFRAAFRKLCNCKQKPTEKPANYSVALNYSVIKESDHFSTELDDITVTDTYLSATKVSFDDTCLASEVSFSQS
Chain of Acetylcholinesterase (Homo sapiens) (P22303 whole entry, looked up): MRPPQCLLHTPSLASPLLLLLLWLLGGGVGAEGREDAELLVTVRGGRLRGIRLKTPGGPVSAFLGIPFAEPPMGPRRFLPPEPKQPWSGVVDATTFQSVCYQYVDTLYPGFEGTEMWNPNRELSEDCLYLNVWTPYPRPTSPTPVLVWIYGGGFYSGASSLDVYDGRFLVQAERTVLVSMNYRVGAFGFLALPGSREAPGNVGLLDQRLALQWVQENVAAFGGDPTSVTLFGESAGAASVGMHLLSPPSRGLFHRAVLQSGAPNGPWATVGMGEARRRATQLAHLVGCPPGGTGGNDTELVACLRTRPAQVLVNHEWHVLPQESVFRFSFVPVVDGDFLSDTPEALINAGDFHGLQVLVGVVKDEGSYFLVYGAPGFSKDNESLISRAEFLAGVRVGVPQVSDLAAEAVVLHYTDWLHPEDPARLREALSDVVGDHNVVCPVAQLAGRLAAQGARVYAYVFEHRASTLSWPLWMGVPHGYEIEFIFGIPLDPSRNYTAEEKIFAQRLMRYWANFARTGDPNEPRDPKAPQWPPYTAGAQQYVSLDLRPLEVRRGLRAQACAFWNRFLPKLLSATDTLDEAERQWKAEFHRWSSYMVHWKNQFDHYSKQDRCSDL
Chain of Progesterone receptor (Homo sapiens) (P06401 whole entry, looked up): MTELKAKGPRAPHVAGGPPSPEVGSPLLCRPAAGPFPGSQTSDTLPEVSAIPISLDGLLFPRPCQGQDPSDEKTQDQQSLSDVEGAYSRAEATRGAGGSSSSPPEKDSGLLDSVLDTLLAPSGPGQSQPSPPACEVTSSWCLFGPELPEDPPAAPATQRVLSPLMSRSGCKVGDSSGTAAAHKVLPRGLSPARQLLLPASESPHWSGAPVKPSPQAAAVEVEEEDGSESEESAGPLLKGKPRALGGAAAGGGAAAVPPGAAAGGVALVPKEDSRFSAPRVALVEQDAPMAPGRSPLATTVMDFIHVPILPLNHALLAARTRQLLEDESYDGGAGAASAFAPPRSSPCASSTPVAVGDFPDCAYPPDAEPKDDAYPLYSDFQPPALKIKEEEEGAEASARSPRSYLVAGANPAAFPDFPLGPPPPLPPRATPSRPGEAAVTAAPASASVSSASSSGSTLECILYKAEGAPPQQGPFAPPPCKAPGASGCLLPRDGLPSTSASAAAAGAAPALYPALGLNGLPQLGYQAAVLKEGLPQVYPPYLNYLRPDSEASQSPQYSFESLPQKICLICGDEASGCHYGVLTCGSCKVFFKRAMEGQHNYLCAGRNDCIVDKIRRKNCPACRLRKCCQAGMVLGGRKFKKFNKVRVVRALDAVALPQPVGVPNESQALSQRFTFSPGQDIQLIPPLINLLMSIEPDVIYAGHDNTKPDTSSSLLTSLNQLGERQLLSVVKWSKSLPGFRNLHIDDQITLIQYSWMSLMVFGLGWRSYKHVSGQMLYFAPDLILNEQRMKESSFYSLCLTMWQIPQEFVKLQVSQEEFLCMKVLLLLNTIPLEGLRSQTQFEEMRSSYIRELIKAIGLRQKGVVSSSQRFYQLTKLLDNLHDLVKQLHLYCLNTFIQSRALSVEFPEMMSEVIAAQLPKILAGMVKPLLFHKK
Chain of Nuclear receptor subfamily 1 group I member 2 (Rattus norvegicus) (Q9R1A7 whole entry, looked up): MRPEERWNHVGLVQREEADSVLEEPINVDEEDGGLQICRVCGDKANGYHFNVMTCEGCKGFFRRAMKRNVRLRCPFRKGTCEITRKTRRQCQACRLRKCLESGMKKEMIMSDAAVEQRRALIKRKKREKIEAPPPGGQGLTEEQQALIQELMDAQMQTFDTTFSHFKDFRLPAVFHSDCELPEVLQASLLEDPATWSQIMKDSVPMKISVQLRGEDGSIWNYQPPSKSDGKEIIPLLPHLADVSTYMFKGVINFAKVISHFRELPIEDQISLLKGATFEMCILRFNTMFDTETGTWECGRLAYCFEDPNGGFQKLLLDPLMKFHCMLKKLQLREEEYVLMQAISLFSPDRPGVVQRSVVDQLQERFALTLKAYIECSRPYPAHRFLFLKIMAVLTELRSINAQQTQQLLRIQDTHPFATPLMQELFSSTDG

SMILES | Potency [1] | Potency [2] | Potency [3] | Potency [4] | outcome [5] | Potency [6] | Potency [7] | Potency [8] | Potency [9] | Potency [10] | Potency [11] | max activation [12] [%] | Potency [13] | Potency [14] | Potency [15] | Potency [16] | Potency [17] | Potency [18] | Potency [19]
CCN(CC)CCN1C(=O)CN=C(c2ccccc2F)c2cc(Cl)ccc21 | inactive | inactive | inactive | inactive | inactive | inactive | inactive | inactive | inactive | inactive | 13.3 µM (active) | 8.1 | inactive | 14.1 µM (active) | inactive | – | – | – | –
CN(C)c1ccc(N)cc1 | 53.2 µM (active) | inactive | inactive | – | inactive | – | inactive | inactive | 42.2 µM (active) | 47.4 µM (active) | 8.42 µM (active) | – | – | – | 12.3 µM (active) | 42.2 µM (active) | – | – | –
N#Cc1sc2c(=O)c3ccccc3c(=O)c=2sc1C#N | 7.7 µM (active) | 30.6 µM (active) | 49 µM (active) | 38.9 µM (active) | – | – | inactive | inactive | 21.7 µM (active) | – | 2.73 µM (active) | – | – | – | 44.8 µM (active) | 9.69 µM (active) | 30.6 µM (active) | inactive | –
CCC[CH2][Sn]([CH2]CCC)([CH2]CCC)[CH2]CCC | 17.2 µM (active) | 43.3 µM (active) | 38.9 µM (active) | 38.9 µM (active) | – | – | inactive | 68.6 µM (active) | 9.69 µM (active) | 61.1 µM (active) | 6.11 µM (active) | – | – | – | inactive | – | – | 17.2 µM (active) | 24.3 µM (active)
COP(=S)(OC)Oc1ccc([N+](=O)[O-])c(C)c1 | inactive | inactive | inactive | – | inactive | – | inactive | inactive | – | inactive | inactive | – | – | – | 35.6 µM (active) | inactive | – | – | 6.11 µM (active)
CCC(OC(C)=O)C(CC(C)NC)(c1ccccc1)c1ccccc1 (centres undefined) | inactive | 54.9 µM (active) | – | inactive | inactive | inactive | inactive | 69.2 µM (active) | 69.2 µM (active) | 69.2 µM (active) | – | – | – | – | inactive | 27.5 µM (active) | – | – | –
C=CC(=O)[O][Sn]([CH2]CCC)([CH2]CCC)[CH2]CCC | 10.9 µM (active) | 4.33 µM (active) | 2.45 µM (active) | 1.95 µM (active) | – | 13.5 µM (active) | 17.4 µM (active) | 2.43 µM (active) | 0.686 µM (active) | – | 0.172 µM (active) | – | – | – | inactive | 0.686 µM (active) | – | 1.22 µM (active) | –
[C-]1=CC=CC1.[Cl][Zr+2][Cl].c1cc[cH-]c1 | inactive | inactive | inactive | inactive | inactive | – | – | – | inactive | inactive | – | – | – | – | – | inactive | inactive | inactive | –
